Hits are enriched below; roughly 2.3% of the tested compounds scored in any of these assays.
Nrf2 ARE act = activates Nrf2 signaling; hit rate 0.31% among 410,000; Potency, µM (titrated, usually from 46.1 µM), without a hit: top-dose activation, usual class: activators; AREc32 ARE-luciferase reporter (MCF7-derived line), luminescence, 24 h; also: potency is read from the fitted curve at half-maximal effect; % of control where 0% means no effect; nearly all actives have a fitted effect of over 65% in size
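Steps: seed AREc32_Fluc cells (1000/well, 5% FBS OPTI-MEM); incubate overnight at 37 deg C; add 23 nL compound; incubate 24 hr; add Steady-Glo; hold 30 min RT; read luminescence.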
Nrf2 block = blocks Nrf2 signaling; hit rate 2.1% among 360,000; Potency, µM (doses to about 46 µM), for the others: top-dose activity change, negative = inhibition, usual class: inhibitors; AID 504444; A549 ARE-Fluc reporter, luciferase luminescence, 18-24 h; also: potency is read from the fitted curve at half-maximal effect; % is scaled to controls: 0 for no effect and ±100 for the full control effect; nearly all actives have a fitted effect of over 60% in size
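Quantitative HTS in A549 cells stably bearing an antioxidant response element-firefly luciferase construct. Inhibition of Nrf2-driven transcription was scored by luminescence after 18-24 h of compound exposure at 37 °C.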
A549 viability = A549 cytotoxicity, counter-screen for Nrf2 inhibitors; hit rate 0.16% among 390,000; A549 ARE-Fluc cells, CellTiter-Fluor viability, 18-24 h; AID 504648; Potency, µM (series often up to 46 µM), inactives show top-dose activity change, negative = cytotoxicity, usual class: inhibitors; also: potency is read from the fitted curve at half-maximal effect; % is scaled to controls: 0 for no effect and ±100 for the full control effect
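A549 ARE_Fluc cells in 5% FBS OPTI-MEM were exposed to compounds in concentration-response for 18-24 h at 37 deg C. Viability was read by CellTiter-Fluor fluorescence (Ex 405/Em 525) after 30 min, before the luciferase read.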
IL-2 act = IL-2 activation; IL-2 activation reporter assay, cell-based qHTS; stimulated with anti-CD3/CD4/CD28 beads; in transgenic mouse T cells; activation, % (series mostly up to about 46 µM); hit rate 0.065% among 360,000; in the data active = activation above about 50%; inconclusive = mostly about 30% to 49%; also: 0% is about no effect
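Unstimulated transgenic mouse T cells; 60-min compound exposure; bead-based TCR/CD4/CD28 stimulation; 18 h culture, 37 degrees C; dual fluorescence (EGFP, DsRed) plate cytometry.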
An asterisk follows results filed as active; u = inconclusive; x = no result shown; [ ] = remark or other dose. Unless noted, calls follow the shape of the dose curve; as a rule, active = well fitted curve in the direction sought with a large enough effect; inconclusive = small, poorly fitted or top-dose-only effect, or another doubt; inactive = no such curve, though single readings can be large; an effect the other way counts as inactive or inconclusive.

SMILES	Nrf2 ARE act	Nrf2 block	A549 viability	IL-2 act
c1ccc(CN2CCN(c3nc(NCc4ccco4)c4ccccc4n3)CC2)cc1	7.5%	23.1µM*	u	-0.4
Cc1cc(C(=O)COC(=O)c2cccc(O)c2)c(C)n1C1CC1	-2.2%	13µM*	-1.1%	-5.2
Cc1cc(/C=N/n2cnnc2)c(C)n1-c1ccccc1	5.8%	x	-1.2%	-0.1
O=C(O)Cn1nc2c3c(cccc3c1=O)-c1ccccc1-2	-0.3%	-22.2%	-1.3%	-2.6
CCOC(=O)c1ccc(Nc2c(CC)c(C)nc3ncnn23)cc1	-0.7%	25.9µM*	-18.0%	-1.1
Cc1ccc(C(=O)OCn2ncc(Cl)c(Cl)c2=O)cc1	u	u	x	1.0
COc1cccc(-c2csc(N3CCN(C(=S)NCC(C)C)CC3)n2)c1	2.3%	18.4µM*	-3.6%	-2.4
CCN(CC)c1ncnc2c1cnn2-c1cc(Cl)ccc1C	6.1%	x	2.2%	x
Cn1c(SCC(=O)N2CCOCC2)ncc(C(=O)Nc2ccccc2)c1=O	3.9%	x	-5.9%	x
Cc1ccc(-c2[nH]c3c(c2-c2c(-n4cccc4)n(C)c(=O)[nH]c2=O)c(=O)[nH]c(=O)n3C)cc1	0.5%	6.7%	6.9%	x
Fc1cc(F)cc(Nc2nc(NC3CCCC3)nc(C3CO3)n2)c1 (stereo not given)	x	12.1%	1.8%	x
Cc1c(N/N=C(\C#N)C(=O)c2ccccc2)c(=O)n(-c2ccccc2)n1C	-1.2%	u	20.6µM*	0.6
Cc1ccc(S(=O)(=O)Nc2nc3ccccc3nc2NCc2ccco2)cc1C	5.2%	20.6µM*	-4.6%	-0.3
N#CC(=Cc1ccccn1)c1nc(-c2ccc(Cl)cc2)cs1	12.6µM*	x	x	-1.9
CCOn1c(=O)c(-c2cc3ccccc3o2)[n+]([O-])c2ccccc21	5.9%	u	-0.4%	51.9*
CCc1c(C)nc2ncnn2c1N1CCC(C(=O)Nc2ccccc2)CC1	-0.6%	-29.9%	-8.8%[1.84 µM]	-2.3
O=C(CSc1nc2ccccc2c(=O)n1Cc1ccco1)c1ccccc1	5.5%	18.4µM*	14.4%[1.84 µM]	-4.4
Cc1ccc(NS(=O)(=O)c2ccc3[nH]c(=O)[nH]c3c2)cc1C	x	-19.6%	-1.1%	x
COc1ccc2c(C)c(CC(=O)N3CCN(C(=O)C4COc5ccccc5O4)CC3)c(=O)oc2c1C (stereo not given)	-0.3%	15.2%	5.8%	1.1
NC(=O)/C=C\C(=O)Nc1cccc(C(F)(F)F)c1	u	1.84µM*	-21.3%	-3.0
Brc1cccc(-c2nc3c4ccccc4ccn3c2Cc2ccsc2)c1	11.2µM*	x	x	-0.2
CCn1c(SCc2nc3ccccc3s2)nnc1-c1cccs1	14.1µM*	u	2.8%	-0.9
Cc1ccc(NC(C)C(=O)N/N=C/c2ccc([N+](=O)[O-])s2)cc1 (stereo not given)	-0.3%	u	u	-0.8
Cc1ccc(NC(=O)C2CCCN(c3ncnc4c3nc3n4CCCCC3)C2)cc1Cl (stereo not given)	-0.7%	-13.6%	-5.8%	-4.4
COc1ccc(-c2nc3ccccc3s2)cc1O	u	u	-9.6%	0.1
SMILES	Nrf2 ARE act	Nrf2 block	A549 viability	IL-2 act
COc1ccc(CCNc2ccc(N3C(=O)CC(C)C3=O)cc2[N+](=O)[O-])cc1OC (stereo not given)	2.5%	14.6µM*	-29.8%	-5.0
Cc1ccc(NC(=O)CSc2nnc(C)n2-c2ccccc2)cc1	0.2%	-5.4%	0.5%	-0.2
CCCOc1cccc(-c2cc(-c3n[nH]c(=S)n3CC)c3ccccc3n2)c1	5.2%	13µM*	u	-1.2
Cc1ccc(C)c(SC2=NS(=O)(=O)c3ccccc32)c1	x	-1.2%	-8.2%	x
CCOc1c(OC)cccc1C1CC(=O)Nc2cc3c(cc21)OCCO3 (stereo not given)	-1.4%	7.2%	-1.1%	-3.2
COc1cc(NC(=O)Cn2nc(-c3ccc(F)cc3)ccc2=O)ccc1-n1cnnn1	2.3%	25.9µM*	u	-2.4
O=C(NCCCN1CCN(c2ccccc2)CC1)c1nnc(Cc2c(F)cccc2Cl)o1	7.5%	-6.4%	-6.3%	x
CC(=O)OCCCNc1cc(SCc2ccco2)c2nonc2c1[N+](=O)[O-]	u	-2.3%	16.4µM*	-0.5
CN(C(=O)c1coc(=O)c2ccccc12)c1ccc(F)cc1	-0.1%	23.1µM*	-16.4%	1.8
Cc1cc(C(=O)OCC(=O)N2CCC(c3ccccc3)=N2)ccc1[N+](=O)[O-]	-0.9%	-3.5%	-2.5%	0.2
Cc1ccc(C)c2sc(NC(=O)C3CC3)nc12	11.2µM*	-16.1%	-1.6%	-3.0
COc1ccc2c(c1)c1nnc(SC)nc1n2Cc1ccccc1	x	15.7%	8.1%	x
Cc1ccc(S(=O)(=O)N2C(=O)c3cccc4cccc2c34)cc1	-0.1%	14.6µM*	u	-1.5
CCCN1CNc2c(c(=O)[nH]c(=S)n2CCc2cc(C)ccc2C)C1	x	1.5%	7.7%	x
Cc1nnc2c(Nc3cccc(O)c3)nc3ccccc3n12	3.16µM*	3.2%	2.3%	x
O=C(O)c1ccc2nc(-c3cc4cc(Cl)ccc4oc3=O)[nH]c2c1	9.5%	x	0.4%	x
Oc1cccc(Nc2c3ccccc3nc3ccccc23)c1	8.5%	23.1µM*	u	-1.9
O=C(Nc1cccc(Br)c1)c1ccc(CN2CCc3ccccc3C2)cc1	8.5%	8.2µM*	-18.4%	-0.2
CCCCOc1ccc(C(=O)Nc2ccncc2)cc1	3.9%	9.2µM*	-7.9%	-0.6
CCOC(=O)c1cnc2ccc(OCC)cc2c1Nc1ccc(OCc2ccccc2Cl)cc1	0.1%	20.6µM*	-16.2%	x
COC(=O)c1sccc1NC(=O)c1ccc(C)o1	u	-8.3%	-3.5%	-4.1
Cc1cc(-n2c(SCC(=O)NCc3ccccc3)nc3ccsc3c2=O)ccc1Cl	-0.2%	x	-11.6%	x
COc1ccc2c(c1OC)C(=O)N1c3ccccc3C(=O)N(Cc3ccco3)C21 (stereo not given)	x	0.3%	-13.3%	x
CCOc1ccc(-c2nonc2NC(=O)c2oc3ccc(Br)cc3c2C)cc1	-0.6%	u	u	x
Cc1nnc(-c2cccc(Br)c2)c2cn(-c3ccccc3)nc12	1.7%	-14.0%	x	1.0
SMILES	Nrf2 ARE act	Nrf2 block	A549 viability	IL-2 act
Cc1ccc(C(=O)NCCN(C)C)c(C)c1	-0.3%	12.4%	-2.4%	-0.9
Cc1ccccc1OCC(=O)Nc1ccc(Cc2ccncc2)cc1	0.1%	13µM*	4.6%	-2.8
CCOC(=O)c1oc2ccc(S(=O)(=O)Nc3ccc4c(c3)n(C)c(=O)n4C)cc2c1C	7.9%	20.6µM*	-4.9%	-2.1
O=C(NC(NNc1ccc([N+](=O)[O-])cc1)(C(F)(F)F)C(F)(F)F)c1ccccc1Cl	7.5%	-19.9%	u	-2.1
CCN(Cc1ccccc1)C(=O)c1ccc(NC(=O)c2ccc(OC)cc2)cc1	-0.2%	23.1µM*	-14.6%	-3.8
CCn1c(CSCc2ccc(C)cc2)nnc1SCC(=O)N1CCN(c2ccccc2)CC1	3.3%	20.6µM*	u	-0.6

From PubChem BioAssay
